Measurements as given in PubChem BioAssay AID1345085 (National Center for Advancing Translational Sciences (NCATS), 2018).
Results filed as inconclusive are left out. Unmarked numbers belong to inactive results. The source made the active and inactive calls. The call rests on the fitted dose curve; in most records, active means well fitted cell-killing curve with a large enough effect; inconclusive means small, poorly fitted or top-dose-only effect, or effect the other way; inactive means no such curve, though single readings can be large or run the other way.

system: C33A; test: Confirmatory qHTS for gynecologic anti-cancer compounds from libraries of approved drugs and bioactive compounds; settings: gynecologic cancer cell panel viability, ATPlite luminescence, 48 h; series mostly up to 57.6 µM; activity change, negative = viability loss: at the top concentration; further: nearly all actives have a fitted effect of over 55% in size
Summary of the method: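 ATP-based luminescent viability (ATPlite) after 48 h drug treatment at 37 °C, 5% CO2, across 57.5 uM–0.977 nM in 1:3 steps. Cells seeded at 1,000 per well 16 h beforehand; IC50 values computed, HEK 293T as selectivity control.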
On the % scale 0 is the no-effect control and ±100 the full control effect; potency means the concentration at half of the fitted maximal effect.

Row | Structure (SMILES) | activity change, negative = viability loss | Potency
1 | Cn1c(=O)c(F)c(Nc2ccc(I)cc2F)c2c(=O)n(CC(O)CO)cnc21 (centres undefined) | -20.6% | 
2 | O=C(Nc1cn[nH]c1-c1nc2ccc(CN3CCOCC3)cc2[nH]1)NC1CC1 |  | 13.7 µM (active)
3 | COc1c(C)c2c(c(O)c1C/C=C(\C)CCC(=O)OCCN1CCOCC1)C(=O)OC2 |  | 2.73 µM (active)
4 | CCN(CC)CCCC(C)Nc1c2ccc(Cl)cc2nc2ccc(OC)cc12 (centres undefined) |  | 24.3 µM (active)
5 | COc1cccc2c1C(=O)c1c(O)c3c(c(O)c1C2=O)C[C@@](O)(C(=O)CO)C[C@@H]3O[C@H]1C[C@H](N)[C@H](O[C@@H]2CCCCO2)[C@H](C)O1 |  | 2.43 µM (active)
6 | Nc1ncnc2c1ncn2[C@@H]1O[C@H](CO)C[C@H]1O | 19.3% | 
7 | NS(=O)(=O)c1ccc(Nc2nc(OCC3CCCCC3)c3[nH]cnc3n2)cc1 | 15.5% | 
8 | CCN(CC)CCCC(C)Nc1ccnc2cc(Cl)ccc12 (centres undefined) | 7.04% [at 19.5 µM] | 
9 | COC(C(=O)N1Cc2[nH]nc(NC(=O)c3ccc(N4CCN(C)CC4)cc3)c2C1)c1ccccc1 (centres undefined) | 1.61% | 
10 | CN1C2CCC1CC(OC(=O)[C@H](CO)c1ccccc1)C2 (some centres undefined) | 1.35% | 
11 | Cc1cnc(Nc2ccc(F)cc2Cl)nc1-c1c[nH]c(C(=O)NC(CO)c2cccc(Cl)c2)c1 (centres undefined) | 4.56% | 
12 | COc1cc(Nc2c(C#N)cnc3cc(OCCCN4CCN(C)CC4)c(OC)cc23)c(Cl)cc1Cl |  | 27.3 µM (active)
13 | CC(C)[C@@H](CS(=O)(=O)C(C)C)N1C(=O)[C@@](C)(CC(=O)O)C[C@H](c2cccc(Cl)c2)[C@H]1c1ccc(Cl)cc1 | 0.0552% | 
14 | CN(C)C1CCN(C(=O)c2ccc(NC(=O)Nc3nc(N4CCOCC4)nc(N4CCOCC4)n3)cc2)CC1 |  | 0.172 µM (active)
